# Screens as filed in PubChem.
# 697 NFkB inh: lowers PMA/ionomycin-induced NF-kB signal in 697 B cells. 697 B-cell NF-kB luciferase reporter, 16 h. inhibition, % at 4 µM. 330,000 tested, 0.33% active; in the data active means inhibition above about 35%
# Shn3 3UTR inh: Schnurri-3 reporter inhibition in Clone20 osteoblasts; 360,000 tested, 0.52% active; inhibition, % at 12.5 µM; Clone20 osteoblast Shn3 3'UTR firefly luciferase, 24 h;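 active means mean inhibition of at least 75% with every replicate also reaching 75%; inconclusive means mean inhibition at least 75% but some replicate below; inactive means mean inhibition below 75%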;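 further: 0% = median of neutral control wells and 100% = pilot-screen positive control compound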
# Calb FLC: affects C. albicans growth with fluconazole; C. albicans CaCi-2 (fluconazole-resistant clinical isolate) + fluconazole, Alamar Blue growth, 48 h; growth inhibition, % (no concentration beside the values); 300,000 tested, 0.57% active; AID 1979;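 active means growth inhibition above about 58% in most replicates, limit read from the data, passing the limit was not always enough; inconclusive means exactly half the replicates above a set limit; inactive means most replicates below a set limit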;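 further: all wells also contain fluconazole at 8 µg/ml as a sub-toxic cotreatment; 0% = median of DMSO wells and 100% = median of geldanamycin control wells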
# Jurkat NFkB inh: inhibitors of the PMA/ionomycin-induced NF-kB reporter in Jurkat cells | PMA/ionomycin-induced NF-kB luciferase reporter, luminescence | inhibition, % at 4 µM | 330,000 tested, 0.53% active | AID 435003; in the data active means inhibition above about 50%
# Beta cell apopt: blocks beta cell apoptosis. INS-1E cytokine-induced death, ATP luminescence, 48 h; percent of positive-control rescue, neutral wells zero. protection from apoptosis, % (no concentration beside the values). 300,000 tested, 0.8% active;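 active means Every replicate reaches about 75%, or at least half do and their mean reaches it too, limit read from the data; inconclusive means At least half of replicates reach the limit but their mean does not; inactive means Under half of replicates reach the limit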;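 further: 0% = cytokine-treated negative control wells and 100% = positive control rescue; higher means more ATP so stronger rescue from cytokine killing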
# The depositor's hits bear a star; ? = inconclusive; nt = no result given. Sampled rows, rich in hits. Any-hit rate of the full collection: about 2%.
SMILES,697 NFkB inh,Shn3 3UTR inh,Calb FLC,Jurkat NFkB inh,Beta cell apopt
CCOC(=O)N1CCN(Cc2ccc(OCC(O)CN3CCCCC3)cc2)CC1 (configuration not stated),5.3,17.4,3.0,6.1,nt
O=S(=O)(c1ccc(Cl)s1)N1CCc2ccccc2C1,23.5,-25.5,5.9,9.0,-9.5
CCOC(=O)COc1ccc(S(=O)(=O)NCc2ccncc2)cc1,5.3,72.5,0.6,2.5,-4.6
CC(C)Oc1ccc(CN2CCCC(CO)(Cc3ccccc3)C2)cc1CO (configuration not stated),10.2,16.5,-5.2,1.3,-2.6
O=C(COc1ccc([N+](=O)[O-])cc1)NNC(=S)NC(=O)c1ccc(Br)cc1,-0.3,-8.2,95.4*,15.6,-1.2
O=[N+]([O-])c1ccc(/C=N/N=C/c2ccc([N+](=O)[O-])o2)o1,nt,98.1*,nt,nt,nt
Cc1cc(C)n(Cc2ccc(NC(=O)c3ccc(COc4ccccc4Br)cc3)cc2)n1,-47.1,58.1,37.1,18.6,78.3*
Cc1nc(CSc2nc3[nH]ncc3c(=O)n2-c2ccccc2)cs1,-17.2,3.7,2.9,-11.1,-14.9
CC[C@H](C)Cc1cn([C@@H](CCCCNC(=O)OC(C)(C)C)C(=O)NCCCCCCCCCCC(=O)N2CCN(C(=O)OC(C)(C)C)CC2)nn1,-69.3,68.9,nt,15.3,81.8*
Cc1ccc(OCC(=O)NNC(=S)NC(=O)C2CC2)c(C)c1,11.6,59.5,103.1*,-0.1,7.0
CCC(=O)N1CCC1(C)C(=O)Nc1nccs1 (configuration not stated),nt,-26.9,nt,nt,nt
CCC(C)Sc1ccc(-c2nc3ccc(C)cn3c2NCc2ccccc2)cc1OC (configuration not stated),-86.8,45.2,28.0,-35.2,96.8*
COc1ccc(-n2c(=O)c3c4c(sc3n3c(=S)[nH]nc23)CCCC4)cc1,13.6,-28.0,92.8*,18.0,8.3
Cn1nnnc1SCC(=O)NC1CCCC1,5.9,-30.6,-1.5,6.2,-1.4
O=C(O)CC(NC(=O)C1c2ccccc2Oc2ccccc21)c1ccc(OC2CCCC2)cc1 (configuration not stated),0.1,24.9,-5.2,-0.1,-6.4
Cc1ccc(/C=N/Nc2nncc(-c3ccccc3)n2)o1,-4.6,-17.5,-3.0,-39.1,-1.8
O=C(NCc1ccccn1)c1cc(-c2ccccc2)nc2ccccc12,3.9,-18.5,-7.0,-5.5,1.0
C/C(=N/NC(=O)c1cnccn1)c1ccncc1,10.9,-5.9,16.4,1.0,-5.3
Cc1sc2ncn(CC(=O)NCC3COc4ccccc4O3)c(=O)c2c1S(=O)(=O)N1CCCCC1 (configuration not stated),12.6,24.2,0.2,-6.0,0.7
CC1=NOC(=O)/C1=C\c1ccc(-c2ccccc2Br)o1,nt,90.5*,-1.1,nt,nt
O=C(O)c1ccccc1C(c1ccccc1)c1ccccc1O (configuration not stated),nt,3.6,nt,nt,nt
O=C(N/N=C/c1coc2ccccc2c1=O)c1cc(Br)c(O)c(Br)c1,1.6,16.7,9.8,-5.5,-15.0
COc1ccc(C(=O)NNc2ccccc2)cc1OC,24.8,-1.8,106.1*,10.4,-9.2
Clc1ccc(Cn2ncc3c(N4CCN(c5ccccc5)CC4)ncnc32)cc1,nt,26.0,nt,nt,nt
COc1ccc(-c2cc(C)no2)cc1S(=O)(=O)N1CCN(c2cccc(C)c2)C(C)C1 (configuration not stated),-60.1,71.4,7.7,34.1,10.3
SMILES,697 NFkB inh,Shn3 3UTR inh,Calb FLC,Jurkat NFkB inh,Beta cell apopt
S=C(Nc1ccccc1)Nc1ccc(OCc2ccc(Cl)cc2Cl)cc1,4.0,84.9*,-4.5,-2.4,2.2
O=C(COc1ccc(Cl)cc1)Nc1ncc([N+](=O)[O-])s1,nt,-29.9,97.6*,nt,nt
O=C(Nc1ccncc1)c1cccc(S(=O)(=O)N2CCc3ccccc32)c1,-35.5,91.3*,15.4,31.6,7.7
O=S(=O)(c1ccc(NC(=S)NCc2cccnc2)cc1)N1CCCCC1,13.3,37.7,-3.7,18.8,126.2*
Cc1cc(C)c(S(=O)(=O)/N=C2/C=C(Sc3ncn[nH]3)C(=O)c3ccccc32)cc1C,nt,93.8*,nt,nt,129.3*
Oc1nc(Nc2ccccc2)sc1/C=C1\C=Nc2ccccc21,-56.7,nt,90.9*,-50.7,3.4
O=C1C=CC(=O)c2c(O)c(N3CCN(CCO)CC3)c(Cl)c(O)c21,nt,98.8*,nt,nt,nt
CCC(=O)Nc1cccc(-c2ccc(N3CCN(C)CC3)nn2)c1,-57.9,-96.7,-1.5,-110.2,-6.6
O=C1NN(CCO)C(=S)Nc2ccccc21,nt,-18.4,nt,nt,nt
